Measurements: article PMC4336329 (PLoS ONE, 2015)
In all, about 310,000 compounds went through this assay and about 14,000 (4.5%) showed an effect of 50% or more. Effects have a minus sign here. What follows is part of a selection rich in strong results, with near analogues and random picks from the rest.

The molecules below were run against human ether-à-go-go-related gene (hERG) potassium channel (human, UniProt Q12809) (assay: primary screen, population patch clamp on CHO cells stably expressing hERG; higher = less effect of the substance).
Chain of human ether-à-go-go-related gene (hERG) potassium channel (Q12809 whole entry, looked up): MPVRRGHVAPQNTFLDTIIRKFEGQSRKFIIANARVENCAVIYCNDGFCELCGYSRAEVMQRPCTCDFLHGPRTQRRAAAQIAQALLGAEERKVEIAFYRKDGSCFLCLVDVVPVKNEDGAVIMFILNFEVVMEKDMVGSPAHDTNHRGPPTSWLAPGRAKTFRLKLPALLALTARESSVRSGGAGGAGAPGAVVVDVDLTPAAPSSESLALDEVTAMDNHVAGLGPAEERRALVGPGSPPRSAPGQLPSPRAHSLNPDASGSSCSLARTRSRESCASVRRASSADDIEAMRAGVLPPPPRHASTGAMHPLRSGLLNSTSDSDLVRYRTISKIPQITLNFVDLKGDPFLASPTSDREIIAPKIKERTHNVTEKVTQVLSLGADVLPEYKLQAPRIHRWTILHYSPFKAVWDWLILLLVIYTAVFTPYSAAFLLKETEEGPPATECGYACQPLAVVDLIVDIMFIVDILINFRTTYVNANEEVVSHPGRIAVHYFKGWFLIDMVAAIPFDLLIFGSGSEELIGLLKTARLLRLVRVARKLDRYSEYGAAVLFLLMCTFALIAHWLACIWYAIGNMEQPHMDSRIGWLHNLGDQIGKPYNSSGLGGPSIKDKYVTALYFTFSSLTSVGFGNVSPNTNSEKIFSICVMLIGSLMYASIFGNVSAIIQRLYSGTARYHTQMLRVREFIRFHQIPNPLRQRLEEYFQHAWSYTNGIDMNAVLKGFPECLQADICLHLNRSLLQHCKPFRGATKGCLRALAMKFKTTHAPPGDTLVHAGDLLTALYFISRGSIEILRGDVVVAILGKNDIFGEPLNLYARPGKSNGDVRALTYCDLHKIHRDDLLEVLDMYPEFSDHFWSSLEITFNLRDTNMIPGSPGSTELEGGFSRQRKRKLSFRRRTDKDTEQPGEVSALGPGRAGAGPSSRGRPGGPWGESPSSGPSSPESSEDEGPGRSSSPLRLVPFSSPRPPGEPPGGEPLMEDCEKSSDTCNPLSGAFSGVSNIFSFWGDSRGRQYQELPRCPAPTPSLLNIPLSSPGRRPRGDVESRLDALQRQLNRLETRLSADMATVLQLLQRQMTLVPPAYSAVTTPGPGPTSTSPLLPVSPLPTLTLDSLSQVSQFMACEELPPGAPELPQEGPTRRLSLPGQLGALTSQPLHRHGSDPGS
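Note: peak tail current of the secondary pulse compared with the same well before compound.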

Row | Compound | hERG current change (%, negative = inhibition) at 10uM
1 | O=[N+]([O-])c1cccc(NC(=S)NCc2ccncc2)c1 | 0.695%
2 | COc1ccc(S(=O)(=O)N(C)c2ccc(C(=O)Nc3ccccc3C(=O)N3CCOCC3)cc2)cc1 | -6.94%
3 | O=C(NN=C1CCCCC1)Nc1ccccc1Cl | 3.82%
4 | CCOC(=O)C1CCCN(c2nc3c(C)cccn3c(=O)c2/C=C(\C#N)C(=O)NCc2ccco2)C1 (centres unmarked) | -49.7%
5 | O=C(CCC(=O)N1CCOc2ccccc21)N1CCOCC1 | -5.85%
6 | Clc1ccccc1Cn1c(/C=C/c2ccco2)nc2ccccc21 | 13.5%
7 | O=C1c2ccccc2C(=O)N1COc1ccc(S(=O)(=O)N2CCOCC2)cc1[N+](=O)[O-] | -22.8%
8 | Cc1ccc(-c2noc(CN3CCN(C(c4ccccc4)c4ccccc4)CC3)n2)cc1 | 7.84%
9 | CCNc1c(NCC)c(=O)c1=O | 15.2%
10 | Cc1nonc1NC(=O)CSc1nnc(-c2ccoc2C)n1-c1cccc(Cl)c1 | -77.9%
11 | CN1C[C@@H]2C[C@@H](c3ccc(C#CC(C)(C)O)s3)N3CCC[C@@]23C1=O | 9.88%
12 | Cc1ccc(O)c(C2=Nc3ccccc3N=C(c3cccc([N+](=O)[O-])c3)C2)c1 | 20.9%
13 | O=C(COC(=O)c1cccnc1Nc1ccccc1F)NCCN1C(=O)CSC1=O | -27.7%
14 | COc1ccc(/C=N/NC(=O)c2cccnc2)cc1CN1CCc2ccccc2C1 | -17.9%
15 | O=C(O)C1C2C=CC(C2)C1C(=O)N1CCN(C/C=C/c2ccccc2)CC1 (centres unmarked) | 17.1%
16 | Cc1cc(-c2ccccc2)nc(N2CCN(c3ccccn3)CC2)n1 | 1.11%
17 | O=C(CC1S/C(=N/N=C/c2cccs2)NC1=O)Nc1ccc(Cl)cc1 (centres unmarked) | -3.86%
18 | C=CCc1cccc2cc(C(=O)N3CCN(C(=O)OCC)CC3)c(=O)oc12 | -26.9%
19 | Cc1ccc(OCCCCN2CCCCC2)cc1 | -12.1%
20 | O=C(Nc1cccc(Cl)c1N1CCCC1)c1ccco1 | 6.11%
21 | O=C1CC(N2CCCCC2)C(=O)N1c1ccccc1 (centres unmarked) | -3.42%
22 | CCOC(=O)c1sc(N)c(C#N)c1CSc1nnc(C2CCCCC2)n1N | -1.65%

Row | Compound | hERG current change (%, negative = inhibition) at 10uM
23 | O=C(NCc1ccccc1)c1ccc(N2CCC3(CC2)CC(c2ccccc2)=NO3)c([N+](=O)[O-])c1 | 5.28%
24 | CCCCC(=O)N/N=C/c1ccc(-c2ccc([N+](=O)[O-])cc2)o1 | -21.9%
25 | O=C1CSC(=S)N1c1ccc(Cl)c(Cl)c1 | 20.7%
26 | COc1cc([N+](=O)[O-])ccc1NC(=O)CN1CCN(C(=O)c2ccco2)CC1 | -78.4%
27 | O=C(/C=C/c1ccccc1)N1CCN(c2ccc([N+](=O)[O-])c(N3CCOCC3)c2)CC1 | -54.3%
28 | Cn1c(=O)cc(OCC(=O)NCCCN2CCN(c3cccc(Cl)c3)CC2)c2ccccc21 | -50.8%
29 | CCC(C)(C)NC(=O)CN(Cc1cccs1)C(=O)CCC(=O)Nc1nccs1 | -36.6%
30 | Cc1cccc(NC(=O)/C(=C\c2ccco2)NC(=O)c2ccccc2)c1 | -22.4%
31 | O=C(CCCC(=O)N1CCN(c2ccccc2F)CC1)c1ccccc1 | -10.7%
32 | OCCC#Cc1ccc(CN2CCN(CCc3ccccc3)C(CCO)C2)cc1 (centres unmarked) | -20.7%
33 | COc1cccc(C(=O)C2CCCN(C3CCOCC3)C2)c1 (centres unmarked) | -50.4%
34 | CCOC(=O)C1(CCCc2ccccc2)CCN(C(=O)CCCn2cncn2)CC1 | -44.1%
35 | CCOC(=O)c1c(C)n(C)c2cc(Br)c(OC)cc12 | 15.6%
36 | Cn1nc(C(=O)Nc2ccc(Cl)c(S(=O)(=O)N3CCOCC3)c2)c2ccccc2c1=O | -9.05%
37 | COc1ccc(/C=C/C(=O)NCCCN2CCOCC2)cc1 | -29.4%
38 | CCOc1ccc(NC(=O)c2ccc(NC(=O)c3ccc(CN4CCOCC4)cc3)cc2)cc1 | 9.33%
39 | O=C(C[n+]1cccc2ccccc21)c1ccc([N+](=O)[O-])cc1.[Br-] | -72.4%
40 | COc1cc(OC)c2c(-c3ccccc3)cc(=O)oc2c1C(CCN1CCCC(C)C1)c1ccc(N(C)C)cc1 (centres unmarked) | -30%
41 | O=C(NC1CONC1=O)OCC(Cl)(Cl)Cl (centres unmarked) | 8.91%
42 | Cl.Nc1nonc1C(=O)NCCNCc1cc(Br)ccc1OCc1ccc(F)cc1 | -38.2%
43 | CCOC(=O)c1c(OCCO)nn(-c2ccccc2)c1N | 14.1%
44 | COc1ccc(CCN2C(=O)c3cccc4cccc(c34)C2=O)cc1OC | 12.9%

Row | Compound | hERG current change (%, negative = inhibition) at 10uM
45 | Br.N#Cc1ccc(OCC(=O)NN2Cc3ccccc3C2=N)cc1 | 4.14%
46 | CN(C)/C=N/c1cnc(C(=O)c2ccc(Cl)cc2)n1C | 5.58%
47 | CCOc1cccc2sc(N(CCCN(C)C)C(=O)c3ccc(S(=O)(=O)N4CCCCCC4)cc3)nc12.Cl | 7.67%
48 | CCc1ccc(-n2cc(-c3ccc(F)cc3)[n+]3c2SCCC3)cc1.[Br-] | -71.7%
49 | O=C1C2C3C=CC(C4CC34)C2C(=O)N1/N=C/c1ccc(-c2ccc(Cl)cc2[N+](=O)[O-])o1 (centres unmarked) | -13.5%
50 | COc1ccc(-c2nnc(SCC(=O)N3CCOCC3)o2)cc1 | -1.92%
51 | Cc1ccc(-c2nnc(N3CCCCCC3)c3ccccc23)cc1 | 1%
52 | Cc1cc(C(=O)N2CCCC(C(=O)c3cccc4ccccc34)C2)nc(C)n1 (centres unmarked) | -2.09%
53 | CCCCCCNC(=O)CCc1nc2cccnc2n1Cc1ccc(OC)cc1 | -63.6%
54 | Cc1ccc(-c2cc(-c3ccccc3)cc(-c3ccccc3)[n+]2-c2ccc(C(=O)O)cc2)cc1.[O-][Cl+3]([O-])([O-])[O-] | 4.17%
55 | CCc1ccc(NC(=O)CSc2nc3ccccc3c(=O)n2CCCC(=O)N2CCCC2)cc1 | -27.9%
56 | Cc1ccc(S(=O)(=O)NCC(c2cccnc2)N2CCN(Cc3ccccc3)CC2)cc1 (centres unmarked) | -73.1%
57 | CCCN1CCC(NC(=O)Nc2cc(Cl)ccc2OC)CC1 | -19.1%
58 | Cn1c(=O)cc2c3c(c(N4CCCCC4)ccc31)C(=O)c1ccccc1-2 | -63.2%
59 | O=C(NC1CCCc2ccccc21)C1CCN(S(=O)(=O)N2CCCCCC2)CC1 (centres unmarked) | -12.8%
60 | O=C(Nc1ccccc1N1CCCCC1)C1=COCCO1 | -32.6%
61 | CN1CCN(CCCNC(=O)C2CCN(c3nnc(-n4cccc4)s3)CC2)CC1 | 20.2%
62 | CCN(CC)C(=O)C1CCCN(Cc2ccc3c(c2)OCO3)C1 (centres unmarked) | 10%
63 | N=c1c2c(-c3ccccc3)c(-c3ccccc3)oc2ncn1Cc1ccco1 | 0.861%
64 | O=C(Nc1cccc(C(F)(F)F)c1)c1csc(-c2ccncc2)n1 | -68.6%
65 | CCn1c(SCC(=O)Nc2cccc(NC(C)=O)c2)nnc1-c1ccco1 | 14.8%
66 | Cc1cc(N2CCCCC2)n2nc(C)c(-c3ccccc3)c2n1 | 13.3%

Row | Compound | hERG current change (%, negative = inhibition) at 10uM
67 | Cc1csc(=O)n1CC(=O)OCC(=O)Nc1cc(Cl)ccc1[N+](=O)[O-] | -17.8%
68 | COc1ccc(-c2nnnn2C)cc1S(=O)(=O)Nc1ccc(C)cc1C | -7.53%
69 | COC(=O)C1CCN(C(=O)c2cc(OC)c(OC)c(OC)c2)CC1 | 19.3%
70 | O=C(Nc1ccc(Cl)c(Cl)c1)N(Cc1cccnc1)Cc1ccco1 | -73.7%
71 | CCOc1cc(N2CCOCC2)c(OCC)cc1NC(=O)CN1C(=O)NC(Cc2ccccc2)C1=O (centres unmarked) | -25.5%
72 | CCN(CC1CCCN(CCc2cccc(OC)c2)C1)C(=O)C=C(C)C (centres unmarked) | -61.1%
73 | CN1CCN(c2ccc(NC(=O)CSc3ccccc3)cc2F)CC1 | -68.4%
74 | Cc1sc(NC(=O)/C=C/c2ccc3c(c2)OCO3)nc1-c1ccccc1 | 8.5%
75 | Cc1ccc(S(=O)(=O)N(CC(O)CN(C)C)c2ccccc2)cc1.Cl (centres unmarked) | -65.6%
76 | CN(Cc1ccccc1)S(=O)(=O)c1ccc(OCC(=O)N2CCC(C(N)=O)CC2)cc1 | -2.99%
77 | Brc1ccccc1OCCCCN1CCCCC1 | -39.1%
78 | Cc1ccc(C(=O)Nc2ncccc2O)cc1S(=O)(=O)N1CCCCC1 | -14.3%
79 | COc1cc(/C=C/c2noc(-c3ccccc3O)n2)cc(OC)c1OC | 9.26%
80 | Cc1ccc(S(=O)(=O)N2CCC(=O)N(CCOC(=O)Nc3cccc(Cl)c3)CC2)cc1 | -65.7%
81 | CN(c1ccccc1)S(=O)(=O)c1ccc(C(=O)NCCc2ccc(F)cc2)cc1 | -21.1%
82 | CCOC(=O)C1(Cc2ccc(Cl)cc2)CCN(C2CCC2)CC1 | -44.9%
83 | O=C(NCc1ccccc1Cl)c1ccc(CS(=O)Cc2ccc(Cl)cc2)o1 (centres unmarked) | -46.9%
84 | CC(O)CNc1nc2ccccc2n1CC(=O)N1CCN(Cc2ccccc2)CC1 (centres unmarked) | -22.6%
85 | Cc1nnc(OCc2nc3ccccc3n2C)c2ccccc12 | -27.4%
86 | COc1c(C)cccc1C(=O)Nc1ccc(CN2CCCCC2)cc1 | -30.7%
